Consider 9 compounds from PubChem BioAssay.

The structures appear in SMILES notation. Records with an inconclusive call do not appear. The source made the active and inactive calls.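 How the source made its calls, unless noted: active means Her2 level under about 52% in both replicate screens, with viability over 70% of control (limit read from the data); inconclusive means Her2 under the limit in one screen only, or viability under 70%; inactive means Her2 level above the set limit.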

The nature of test [1]: reducers of endogenous Her2 protein level, primary screen, SKBR3 breast tumor cells, AlphaScreen, ATP viability (AID 461).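 On Her2 level: lower value means less Her2 protein in the cells.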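 On viability: percent of carrier control wells set as 100% viability.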 The note with it: 18-24 h, measured here: SKBR3 viability, ATP luminescence, at 10 µM.
The target of test [2] is Receptor tyrosine-protein kinase erbB-2 (Homo sapiens) (UniProt P04626). The description is as above. The note with it: 18-24 h, at 10 µM, stronger effect = lower value.
The nature of test [3]: SK-BR-3 cell growth inhibitors, pilot screen, 24 h, human (AID 572;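 active means viability at or below 10% of carrier control in both of two separate runs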;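 further: compound exposure lasted between 18 and 24 h rather than exactly 24 h; 100% = carrier-treated control wells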). The note with it: SK-BR-3 viability, CellTiter-Glo luminescence, at 10 µM, stronger effect = lower value.
Test [4] in a line: HUVEC growth inhibition – cell-based, human, primary screen (AID 575;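 active means viability at or below 30% in both replicate assays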;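 further: 100% = median of untreated cell wells with 0.1% DMSO on each plate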). The note with it: HUVEC proliferation, CellTiter-Glo luminescence, 72 h; at 10 µM; stronger effect = lower value.
Test [5] can be described thus: growth inhibitors of H69AR lung tumor, primary screen, human, duplicate replicates (AID 580;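 active means viability at or under a set limit in both replicates, limit being median viability minus 3 SD, cut at about 48% in these data, passing the limit was not always enough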;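 further: 100% = mean luminescence of untreated wells and 0% = no signal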). The note with it: H69AR lung tumor cells viability, ATP luminescence, 72 h; at 10 µM; stronger effect = lower value.
Test [6] can be described thus: reversal of MRP1-mediated doxorubicin resistance, pilot screen, H69AR cells, doxorubicin co-treatment (AID 601;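 active means viability loss from added drug above about 55%, and viability with drug at most 40%, in both replicates, limit read from the data, passing the limit was not always enough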). The note with it: CellTiter-Glo, 72 h, at 10 µM; for differential viability (reversal): stronger effect = higher value.
Test [7] is described as follows: 384-well plate pilot, post-Golgi transport modulator project, inhibition of yeast transport mutant growth (AID 636; in the data active means inhibition above about 31%). The note with it: absorbance 615 nm, about 18 h, stronger effect = higher value.
The nature of test [8]: growth suppression of yeast trafficking mutant, preliminary HTS, modulators of trafficking downstream of Golgi apparatus project, 1536-format plate, OD 615 nm (AID 637; in the data active means inhibition above about 30%). The note with it: yeast transport mutant growth, absorbance 615 nm, 18 h; stronger effect = higher value.
A short description of test [9]: OD615 S. cerevisiae growth inhibition, permissive medium, pilot counter-assay, permissive growth control for S. cerevisiae lifespan shortening project (AID 705;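 active means growth inhibition above 25% in both replicates, a cutoff set 3 SD above the mean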). The note with it: OD615, 24 h, at 10 µM, stronger effect = higher value.
The nature of test [10]: Restrictive medium S. cerevisiae growth inhibition, OD615, pilot screen of yeast lifespan reduction project, restrictive growth control (AID 706;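 active means growth inhibition above a set limit, 3 SD over mean compound inhibition, in both replicates, cut at about 43% in these data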;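 further: modified DeaD lifespan yeast strain shifted to restrictive glucose medium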). The note with it: OD615, 48 h, at 10 µM, stronger effect = higher value.
The nature of test [11]: viability gain of MRP-1-high H69AR cells under doxorubicin, pilot screen, MRP-1 activator project, CellTiter-Glo, duplicate (AID 807;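 active means viability increase at or above a cutoff of the median across tested compounds plus 3 SD, cut at about 8.5% in these data, passing the limit was not always enough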;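 further: compound pretreatment 18-22 h then 72 h combined with doxorubicin; 0% = doxorubicin alone and 100% = vehicle without doxorubicin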). The note with it: H69AR viability with doxorubicin, CellTiter-Glo luminescence; at 10 µM; stronger effect = higher value.
Test [12] can be described thus: growth suppression of beta-catenin knockout HCT116, pilot screen, human colon tumor cells (AID 823;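 active means cell viability at or below a set limit in both duplicate runs, the limit being the all-compound median minus 4 SD, cut at about 23% in these data, passing the limit was not always enough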;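 further: 0% = wells killed by 20 µM Hyamine and 100% = untreated DMSO cell wells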). The note with it: CellTiter-Glo, 60 h, at 10 µM, stronger effect = lower value.
Test [13] in a line: growth suppression of PTEN-deleted HCT116, pilot screen, cell-based, HCT116 clonal line, CellTiter-Glo (AID 824;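 active means viability at or below 27.92% in each of two runs, the all-compound median minus 4 SD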;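 further: 0% = 20 µM Hyamine control and 100% = vehicle cell control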). The note with it: 60 h, at 10 µM, stronger effect = lower value.
A short description of test [14]: inhibitors of the yeast RAM network, pilot screen, dse1pr::URA3 reporter, 5-FOA selection (AID 869;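 active means inhibition over a set limit, the all-compound mean plus 3 SD, in both replicate runs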;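 further: 0% = DMSO wells with no growth and 100% = 10 µM 1-NA-PP1 with full growth; RAM network block rescues cells from 5-FOA so hits raise OD615 growth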). The note with it: S. cerevisiae dse1pr::URA3 5-FOA growth, OD615, 2 d; at 10 µM; stronger effect = higher value; strain carries analog-sensitive mutant Cbk1 kinase.
Test [15] can be described thus: RAM signaling pathway blockade in yeast – S. cerevisiae, Pdr1DBD-CYC8 efflux-inhibited sensitized strain, primary screen (AID 1298;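 active means RAM network inhibition above 8.4% in each of two replicates, 3 SD over the compound average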;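 further: 0% = DMSO untreated cells without growth and 100% = 10 µM 1-NA-PP1 full growth; higher means more yeast growth rescued from 5-FOA killing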). The note with it: S. cerevisiae cbk1-as DSE1-URA3 strain, 5-FOA growth OD615, 2 d; at 50 µM; stronger effect = higher value.
The mark [16] stands for this setting: H69AR cells + 2 uM doxorubicin, measured here: viability with 2 uM doxorubicin, stronger effect = lower value.
Setting [17] is: H69AR cells, compound alone cytotoxicity.

Sequence of Receptor tyrosine-protein kinase erbB-2 (Homo sapiens) (P04626 whole entry, looked up): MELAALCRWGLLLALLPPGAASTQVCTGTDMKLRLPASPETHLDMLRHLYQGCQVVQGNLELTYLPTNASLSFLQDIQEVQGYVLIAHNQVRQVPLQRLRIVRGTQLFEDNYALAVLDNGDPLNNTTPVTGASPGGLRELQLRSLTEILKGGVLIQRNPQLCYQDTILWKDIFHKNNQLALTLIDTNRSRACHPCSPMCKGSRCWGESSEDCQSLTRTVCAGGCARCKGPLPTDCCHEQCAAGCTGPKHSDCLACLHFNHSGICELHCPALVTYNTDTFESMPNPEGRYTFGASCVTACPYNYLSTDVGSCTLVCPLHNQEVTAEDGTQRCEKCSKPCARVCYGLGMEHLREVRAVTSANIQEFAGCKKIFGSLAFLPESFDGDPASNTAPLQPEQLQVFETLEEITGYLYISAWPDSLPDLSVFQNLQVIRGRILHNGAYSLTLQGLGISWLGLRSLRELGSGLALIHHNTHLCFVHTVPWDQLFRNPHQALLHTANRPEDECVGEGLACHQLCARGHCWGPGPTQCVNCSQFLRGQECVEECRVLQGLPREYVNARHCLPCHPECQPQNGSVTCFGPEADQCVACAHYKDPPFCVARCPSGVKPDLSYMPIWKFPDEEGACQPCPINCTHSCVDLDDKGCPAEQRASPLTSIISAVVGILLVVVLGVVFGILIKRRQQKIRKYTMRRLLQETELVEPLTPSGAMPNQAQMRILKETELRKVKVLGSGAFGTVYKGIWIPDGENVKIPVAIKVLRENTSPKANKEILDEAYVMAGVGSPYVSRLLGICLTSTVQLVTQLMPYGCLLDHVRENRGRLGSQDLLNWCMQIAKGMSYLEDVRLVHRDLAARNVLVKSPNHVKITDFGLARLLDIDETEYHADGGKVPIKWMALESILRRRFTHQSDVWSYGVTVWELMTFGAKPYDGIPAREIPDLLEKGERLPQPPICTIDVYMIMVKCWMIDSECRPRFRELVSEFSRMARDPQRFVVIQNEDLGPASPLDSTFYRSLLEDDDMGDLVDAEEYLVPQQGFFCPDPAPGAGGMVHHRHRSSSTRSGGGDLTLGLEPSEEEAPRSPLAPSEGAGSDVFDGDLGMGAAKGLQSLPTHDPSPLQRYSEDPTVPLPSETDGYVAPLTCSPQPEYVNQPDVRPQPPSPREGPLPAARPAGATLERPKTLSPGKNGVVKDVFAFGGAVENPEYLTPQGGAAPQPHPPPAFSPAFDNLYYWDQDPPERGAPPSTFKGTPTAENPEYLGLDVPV

`COc1cc(NC(=O)CC(C)C)ccc1NC(=O)c1ccco1`: the viability in test [1] was 94.5%; in test [3] it was 94.5% (inactive); in test [4], 103% (inactive); in test [5] it was 109% (inactive); in test [6] (setting [16]), 93.1%; in test [6] (setting [17]), 109%. The viability in test [12] is 100% (inactive); in test [13], 96.2% (inactive). In [2], the Her2 level was 93% (inactive). Also, in test [6] (H69AR cells + 2 uM doxorubicin), the differential viability (reversal) is 15.9% (inactive). In addition, the inhibition was -3.92% (inactive) in test [7], -9.68% (inactive) in test [8] and 0.825% (inactive) in test [14]. The growth inhibition in [9] is -3.81% (inactive); in [10] it was -1.97% (inactive). The viability increase in [11] was -0.27% (inactive). In addition, the RAM network inhibition in test [15] is 0.51% (inactive).

For `COC(=O)C(C)Sc1nnc2n(-c3cccc(C)c3)c(=O)c3c4c(sc3n12)CCCC4` (stereo not drawn), the viability was 87.5% in test [1]; 87.5% (inactive) in test [3]; 86.8% (inactive) in test [4]; 83.1% (inactive) in [5]; 18.4% in [6] (setting [16]); 83.1% in test [6] (setting [17]). For the same compound, the viability in [12] is 89.5% (inactive); in test [13], 85.5% (inactive). Further, in [2], the Her2 level was 112% (inactive). Moreover, the differential viability (reversal) in test [6] (H69AR cells + 2 uM doxorubicin) was 64.7% (active). For the same compound, the inhibition was 2.53% (inactive) in test [7], 2% (inactive) in test [8] and 0.06% (inactive) in test [14]. In addition, the growth inhibition is -9.47% (inactive) in test [9] and 16.4% (inactive) in [10]. Further, in test [11], the viability increase was -1.93% (inactive). Further, the RAM network inhibition in test [15] is 1.84% (inactive).

For `O=C(NCc1ccc2c(c1)OCO2)C1CCCN(S(=O)(=O)c2cccc3cccnc23)C1` (stereo not drawn), the viability in test [1] is 95.5%; in test [3] it was 95.5% (inactive); in test [4], 70% (inactive); in [5], 83.3% (inactive); in test [6] (setting [16]) it was 78.1%; in [6] (setting [17]), 83.3%. In addition, the viability is 84.9% (inactive) in [12] and 80.7% (inactive) in test [13]. Moreover, in test [2], the Her2 level is 85% (inactive). Further, the differential viability (reversal) in test [6] (H69AR cells + 2 uM doxorubicin) is 5.17% (inactive). Besides, the results for the inhibition in [7], in [8] and in test [14] were -4.93% (inactive), 4% (inactive) and 0.32% (inactive), respectively. The growth inhibition in test [9] was -10.4% (inactive); in test [10], -10.5% (inactive). Also, the viability increase in test [11] is -2.13% (inactive). The RAM network inhibition in test [15] is 5.25% (inactive).

With `COc1cccc(NC(=O)CSc2nnc(Cc3cccn3C)n2-c2ccc(F)cc2)c1`, the viability in test [1] is 94.5%; in test [3], 94.5% (inactive); in test [4] it was 85.7% (inactive); in [5] it was 78.2% (inactive); in test [6] (setting [16]), 86.2%; in [6] (setting [17]), 78.2%. Also, the viability is 88.9% (inactive) in test [12] and 90.1% (inactive) in [13]. For the same compound, in [2], the Her2 level was 115% (inactive). Further, in [6] (H69AR cells + 2 uM doxorubicin), the differential viability (reversal) was -8.06% (inactive). In addition, the inhibition in [7] is -7.73% (inactive); in [8], -8% (inactive); in test [14], 1.09% (inactive). Moreover, the growth inhibition in test [9] was 0.385% (inactive); in [10] it was 13.1% (inactive). In [11], the viability increase is -4.32% (inactive). Moreover, the RAM network inhibition in [15] is 6.98% (inactive).

On to `O=C1CN(c2nc3ccccc3n3cnnc23)CC(=O)N1CCc1ccccc1`, for which the viability in test [1] is 91.5%; in test [3], 91.5% (inactive); in test [4], 104% (inactive); in test [5], 102% (inactive); in [6] (setting [16]) it was 90.2%; in test [6] (setting [17]) it was 102%. Moreover, the viability in [12] is 102% (inactive); in test [13] it was 95.9% (inactive). In test [2], the Her2 level was 100% (inactive). Further, the differential viability (reversal) in [6] (H69AR cells + 2 uM doxorubicin) was 12% (inactive). For the same compound, the inhibition is -0.38% (inactive) in test [7], -1.17% (inactive) in test [8] and 3.38% (inactive) in [14]. Further, the growth inhibition is -6.92% (inactive) in test [9] and -3.06% (inactive) in [10]. The viability increase in test [11] is 0.25% (inactive). For the same compound, the RAM network inhibition in test [15] is 5.88% (inactive).

On to `Cc1cc(NS(=O)(=O)c2ccccc2)no1`, for which the viability is 114% in test [1]; 114% (inactive) in test [3]; 94.5% (inactive) in test [4]; 90.7% (inactive) in test [5]; 91.7% in test [6] (setting [16]); 90.7% in test [6] (setting [17]). Also, the viability is 99.9% (inactive) in test [12] and 98.5% (inactive) in test [13]. Further, in [2], the Her2 level was 115% (inactive). Further, in test [6] (H69AR cells + 2 uM doxorubicin), the differential viability (reversal) was -1.04% (inactive). The inhibition is -5.33% (inactive) in test [7], 2.83% (inactive) in [8] and 1.86% (inactive) in test [14]. Besides, the figures for the growth inhibition in [9] and in test [10] were -14.5% (inactive) and -6.42% (inactive), respectively. For the same compound, the viability increase in test [11] is 0.56% (inactive). Further, the RAM network inhibition in test [15] was 5.41% (inactive).

For `CCN1CCN(C(=O)C2CCN(C(=O)c3cc4sccc4n3CC)CC2)CC1`, the viability in test [1] was 104%; in [3] it was 104% (inactive); in test [4] it was 115% (inactive); in [5], 83% (inactive); in [6] (setting [16]), 98.3%; in test [6] (setting [17]), 83%. Also, the viability in test [12] was 105% (inactive); in test [13] it was 95.5% (inactive). The Her2 level in test [2] is 104% (inactive). Besides, in test [6] (H69AR cells + 2 uM doxorubicin), the differential viability (reversal) was -15.3% (inactive). Also, the inhibition was -5.07% (inactive) in test [7], 3.67% (inactive) in test [8] and 0.53% (inactive) in test [14]. For the same compound, the growth inhibition in [9] is -13.3% (inactive); in [10], -13.5% (inactive). In test [11], the viability increase was -1.69% (inactive). Further, in test [15], the RAM network inhibition is 0.58% (inactive).

On to `CCc1c(C)c2c(C)nn(-c3ccccc3)c2[nH]c1=O`, for which the viability in test [1] was 83%; in test [3], 83% (inactive); in [4] it was 68.9% (inactive); in test [5] it was 90.1% (inactive); in test [6] (setting [16]) it was 84.2%; in [6] (setting [17]), 90.1%. For the same compound, the viability is 85.1% (inactive) in [12] and 79% (inactive) in [13]. In addition, in test [2], the Her2 level is 81.5% (inactive). Besides, the differential viability (reversal) in test [6] (H69AR cells + 2 uM doxorubicin) is 5.91% (inactive). Further, the inhibition in test [7] is -0.65% (inactive); in test [8], -1.31% (inactive); in test [14], 1.53% (inactive). For the same compound, the growth inhibition in test [9] is -3.86% (inactive); in test [10] it was 4.15% (inactive). Also, in test [11], the viability increase was -2.75% (inactive). Further, the RAM network inhibition in test [15] is 0.31% (inactive).

On to `Cn1nnnc1SCC(=O)Nc1ccccc1C(=O)NCc1ccccc1`, for which the viability in test [1] was 99%; in [3], 99% (inactive); in test [4], 108% (inactive); in [5], 90.2% (inactive); in test [6] (setting [16]) it was 94.9%; in [6] (setting [17]), 90.2%. For the same compound, the viability in [12] is 97.6% (inactive); in [13], 97.8% (inactive). In addition, the Her2 level in test [2] is 98% (inactive). In addition, the differential viability (reversal) in test [6] (H69AR cells + 2 uM doxorubicin) is -4.73% (inactive). Also, the inhibition is -6.49% (inactive) in test [7], -7.33% (inactive) in test [8] and 1.04% (inactive) in test [14]. Also, the results for the growth inhibition in [9] and in test [10] were -9.6% (inactive) and 4.06% (inactive), respectively. For the same compound, the viability increase in test [11] was -2.1% (inactive). Further, in [15], the RAM network inhibition was 7.35% (inactive).
